Among the data in PubChem BioAssay (Tox21) are Potency and activity change, negative = cytotoxicity values, retold here.

Inconclusive results are not listed. Entries that show only a call come without a potency. Values without a mark were called inactive. Active and inactive are the calls of the source. The call rests on the fitted dose curve; in most records, active means well fitted cell-killing curve with a large enough effect in the repeat runs; inconclusive means weak or mixed curves, or effect the other way; inactive means flat fitted curve, though single readings scatter.
Potency means the concentration at half of the fitted maximal effect.

The nature of the assay: qHTS RealTime-Glo MT Cell Viability Assay in HEK293 cells - 0 hour (AID 1224880). Further: nearly all actives have a fitted effect of over 45% in size. On activity change, negative = cytotoxicity: top concentration of the series differs between compounds. The note with it: RealTime-Glo luminescence; series mostly up to 76.8 µM. An excerpt:
U.S. Tox21 Program National Center for Advancing Translational Sciences [NCATS] NIH Chemical Genomics Center [NCGC] U.S. Environmental Protection Agency [EPA] National Institutes of Environmental Health Sciences [NIEHS] National Toxicology Program [NTP] U.S. Food and Drug Administration [FDA] Tox21 Assay Overview: Measure of cell viability is critical in the cell-base assay. Analysis of cell viability is necessary for the characterization of cell responses to cytotoxic drugs and environmental stress. A RealTime-Glo MT Cell Viability Assay to monitor cell viability in real time of continues cell culture during 40 hours of compound treatment was used to screen Tox21 10K library compounds in Hek293 cells. The RealTime-Glo MT Cell Viability Assay is a nonlytic, homogeneous, bioluminescent method to measure cell viability in real time using a simple, plate-based method. The assay involves adding NanoLuc luciferase and a cell-permeant prosubstrate to cells in culture. Viable cells reduce the proprietary prosubstrate to generate a substrate for NanoLuc luciferase. This substrate diffuses from cells into the surrounding culture medium, where it is rapidly used by the NanoLuc Enzyme to produce a luminescent signal. The signal correlates with the number of viable cells, making the assay well suited for cytotoxicity studies.
Tox21 Assay Protocol Summary: The mixture of Hek293 cell suspension and reagents were dispensed at 600cells/6 ul/well in 1536-well tissue culture treated black solid bottom plates using a Multidrop dispenser. After the assay plates were incubated at a 37 C/5% CO2 incubator for 5 hours, 23 nL of compounds dissolved in DMSO, positive and negative controls was transferred to the assay plate by a pintool work station. The plates were incubated at 37 C for 40 hours. The luminescence intensity were measured at 0h, 8h, 16h, 24h, 32h and 40h time points using ViewLux plate reader during compound treatment.
Turning to `CC(C)CC=O`, the Potency entry is “inactive”.
For `FC(F)(F)C(F)(F)C(F)(F)C(F)(F)C(F)(F)C(F)(F)CCI`, the Potency entry is “inactive”.
Same read-out and setting: the value for `CC1CCc2cc(F)cc3c(=O)c(C(=O)O)cn1c23` (stereo not given) was “inactive”; that for `N#Cc1c(F)cccc1F` was “inactive”.
On the same count and under the same terms, under `OCC1CC2CC1C1CCC(CO)C21` (stereo not given) stands “inactive”; under `CCCCCOC(=O)COc1cc(N2C(=O)C3=C(CCCC3)C2=O)c(F)cc1Cl`, “inactive”.
The same measure, in the same setting: under `CN(C(=O)CCCOc1ccc2[nH]c(=O)ccc2c1)C1CCCCC1` stands “inactive”; under `O=S(=O)(O)c1ccc(O)c2ncccc12`, “inactive”; under `COCCO`, “inactive”.
On to `O=C(O)c1cccc(N(Cc2cccnc2)c2ccc(OC(F)F)c(OC(F)F)c2)c1`, for which the Potency was 19.5 µM (active).
As to `Cc1cccc(OCCOc2cccc(C)c2)c1`, the Potency entry is “inactive”.
The same measure, in the same setting: under `CC(C)c1ccccc1C(C)C` stands “inactive”.
With `CC(C)c1ccc2c(C(C)C)cc(C(C)C)c(S(=O)(=O)O)c2c1`, the Potency result is “inactive”.
The same measure, in the same setting: under `Oc1ccc(C(O)CNCCCCCCNCC(O)c2ccc(O)c(O)c2)cc1O` (stereo not given) stands “inactive”; under `CN(C)C/C=C(/c1ccc(Br)cc1)c1cccnc1`, “inactive”.
On the same count and under the same terms, the value for `CCCC[C@H]1CN(CC2CCOCC2)C(=O)OC12CCN(C1(C)CCN(C(=O)c3c(C)ncnc3C)CC1)CC2` was “inactive”.
For `Cn1sccc1=O`, the Potency result is “inactive”.
On the same count and under the same terms, the value for `Cc1cccc(Oc2ccccc2)c1` was “inactive”; that for `Oc1ccc(Sc2ccc(O)cc2)cc1` was “inactive”.
For `CCCCCCCCCCCCCCCCCBr`, the activity change, negative = cytotoxicity is -0.712% [at 15.8 µM].
Regarding `COC(Cc1ccccc1)OC`, the Potency result was “inactive”.
The same measure, in the same setting: the value for `CC(C)NCC(O)COc1ccc(CC(N)=O)cc1` (stereo not given) was “inactive”.
Same read-out and setting: under `O=C(O)COC(=O)Cc1ccccc1Nc1c(Cl)cccc1Cl` stands “inactive”; under `C1CCC2OC2C1` (stereo not given), “inactive”; under `Cc1occc1S`, “inactive”.
For `NC1CCN(c2nc3c(cc2F)c(=O)c(C(=O)O)cn3-c2ccc(F)cc2F)C1` (stereo not given), the Potency result is “inactive”.
Consider `Cn1c(=O)c2c(ncn2CC(O)CO)n(C)c1=O` (stereo not given), for which the Potency result is “inactive”.
As for `Oc1ccc(O)c2c(O)cccc12`, the Potency result was “inactive”.
With `C=C(C)C(=O)OCCN(C)C`, the Potency entry was “inactive”.
Still for that read-out and setting: the value for `CC(=O)c1ccc2c(c1)[C@H](NC(=O)c1ccc(F)cc1)[C@@H](O)C(C)(C)O2` was “inactive”; that for `c1ccc(OCc2ccc(CCCN3CCOCC3)cc2)cc1` was “inactive”.
`Nc1ccc(C(=O)Nc2ccccc2N)cc1`: the Potency result is “inactive”.
Take `CCN(CC)CCOc1ccc2c(c1)C(=O)c1cc(OCCN(CC)CC)ccc1-2`: the Potency result is “inactive”.
As to `CC(C)(C)c1ccc(OCC2CO2)cc1` (stereo not given), the Potency entry is “inactive”.
Consider `CCCCCc1ccc(N)cc1`, for which the Potency entry was “inactive”.
The same measure, in the same setting: the value for `Cc1ccc(C(=O)C(C)CN2CCCCC2)cc1` (stereo not given) was “inactive”.
On the same count and under the same terms, the value for `CCCCCOC(=O)c1ccc(O)cc1` was “inactive”; that for `O=C1CCCCCO1` was “inactive”.
Regarding `NCc1ccccc1`, the Potency entry is “inactive”.
On the same count and under the same terms, the value for `CC(=O)c1c(C)c([N+](=O)[O-])c(C(C)(C)C)c([N+](=O)[O-])c1C` was “inactive”.
